Data from PubChem BioAssay (Tox21).
Inconclusive results are not listed. A call without a number means that no potency is given here. The source made the active and inactive calls. The call rests on the fitted dose curve; in most records, active means well fitted curve in the direction sought with a large enough effect in the repeat runs; inconclusive means weak or mixed curves; inactive means no such curve, though single readings can be large; an effect the other way counts as inactive or inconclusive.

What was measured:
[1] = target: Cytochrome P450 1A2 (Homo sapiens) (UniProt P05177); experiment: Cytochrome P450 Family 1 Subfamily A Member 2 (CYP1A2) small molecule antagonists: luciferase reporter qHTS assay (AID 1671199); details: P450-Glo CYP1A2 enzyme, luciferin luminescence, 1 h; series mostly up to 115 µM
Cytochrome P450 1A2 (Homo sapiens), sequence (P05177 whole entry, looked up): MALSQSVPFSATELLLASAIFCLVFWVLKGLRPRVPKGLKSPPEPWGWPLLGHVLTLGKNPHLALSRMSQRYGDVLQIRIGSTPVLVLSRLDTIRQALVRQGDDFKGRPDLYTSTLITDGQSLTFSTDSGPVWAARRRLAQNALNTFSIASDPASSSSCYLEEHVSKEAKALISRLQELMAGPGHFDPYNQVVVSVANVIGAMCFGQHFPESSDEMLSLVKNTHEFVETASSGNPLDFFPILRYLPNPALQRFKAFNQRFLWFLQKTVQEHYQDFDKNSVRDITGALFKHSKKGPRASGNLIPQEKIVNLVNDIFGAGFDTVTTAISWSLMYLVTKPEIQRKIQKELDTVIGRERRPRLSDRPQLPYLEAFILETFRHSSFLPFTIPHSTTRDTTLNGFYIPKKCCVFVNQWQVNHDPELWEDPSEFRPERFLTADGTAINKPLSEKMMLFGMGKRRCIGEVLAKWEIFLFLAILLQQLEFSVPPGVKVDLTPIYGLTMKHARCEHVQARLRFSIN
How it was run: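 Steps: enzyme-substrate mix dispensed; test compounds and furafylline control pinned in; 10 min room temperature; NADPH regeneration solution added, 1 h; reaction stopped with luciferin detection reagent; luminescence read after 20 min.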

[2] = target: Voltage-gated inwardly rectifying potassium channel KCNH2 (Homo sapiens) (UniProt Q12809); experiment: Human Ether-a-go-go-Related Gene (hERG) channel small molecule antagonists: fluorescence cell-based qHTS assay (AID 1671200); details: hERG-U2OS cells, FluxOR thallium flux fluorescence; series mostly up to 76.8 µM
Voltage-gated inwardly rectifying potassium channel KCNH2 (Homo sapiens), sequence (Q12809 whole entry, looked up): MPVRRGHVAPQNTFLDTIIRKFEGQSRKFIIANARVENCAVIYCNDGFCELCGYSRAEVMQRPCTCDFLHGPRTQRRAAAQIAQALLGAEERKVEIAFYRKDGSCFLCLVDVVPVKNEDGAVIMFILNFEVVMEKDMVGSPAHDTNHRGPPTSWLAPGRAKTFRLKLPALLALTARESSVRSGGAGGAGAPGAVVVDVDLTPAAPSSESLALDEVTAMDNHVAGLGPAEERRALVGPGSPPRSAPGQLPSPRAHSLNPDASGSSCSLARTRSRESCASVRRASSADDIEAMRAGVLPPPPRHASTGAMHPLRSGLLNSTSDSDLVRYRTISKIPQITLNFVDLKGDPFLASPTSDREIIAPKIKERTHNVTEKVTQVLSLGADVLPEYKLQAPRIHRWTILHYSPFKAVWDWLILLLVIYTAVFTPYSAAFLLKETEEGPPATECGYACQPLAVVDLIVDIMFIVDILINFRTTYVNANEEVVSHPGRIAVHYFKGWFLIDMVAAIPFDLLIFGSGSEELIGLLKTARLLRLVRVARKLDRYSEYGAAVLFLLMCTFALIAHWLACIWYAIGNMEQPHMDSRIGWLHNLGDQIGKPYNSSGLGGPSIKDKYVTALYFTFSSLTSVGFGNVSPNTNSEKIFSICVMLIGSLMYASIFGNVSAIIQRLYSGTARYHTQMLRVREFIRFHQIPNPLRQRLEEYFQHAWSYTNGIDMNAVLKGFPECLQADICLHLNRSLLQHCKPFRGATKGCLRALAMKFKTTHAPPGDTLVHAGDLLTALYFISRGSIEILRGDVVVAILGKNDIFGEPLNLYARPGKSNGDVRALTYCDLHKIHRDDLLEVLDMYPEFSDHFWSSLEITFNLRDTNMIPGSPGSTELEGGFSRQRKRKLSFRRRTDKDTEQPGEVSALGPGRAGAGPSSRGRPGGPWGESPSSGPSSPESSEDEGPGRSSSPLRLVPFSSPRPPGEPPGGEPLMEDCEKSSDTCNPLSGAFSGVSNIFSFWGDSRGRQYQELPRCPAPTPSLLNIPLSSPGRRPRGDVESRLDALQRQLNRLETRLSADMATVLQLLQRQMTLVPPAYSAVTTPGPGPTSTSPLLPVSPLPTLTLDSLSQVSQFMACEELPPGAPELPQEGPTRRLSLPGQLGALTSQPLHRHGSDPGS
How it was run: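 Fluorescence at 540 nm emission (480 nm excitation) was recorded kinetically for 2 min at 1-second intervals once the thallium-containing stimulus reached cells previously loaded with FluxOR II dye.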

[3] = target: Cytochrome P450 3A4 (Homo sapiens) (UniProt P08684); experiment: Cytochrome P450 Family 3 Subfamily A Member 4 (CYP3A4) small molecule antagonists: luciferase reporter qHTS assay (AID 1671201); details: P450-Glo CYP3A4 enzyme, luciferin luminescence, 1 h; series mostly up to 115 µM
Cytochrome P450 3A4 (Homo sapiens), sequence (P08684 whole entry, looked up): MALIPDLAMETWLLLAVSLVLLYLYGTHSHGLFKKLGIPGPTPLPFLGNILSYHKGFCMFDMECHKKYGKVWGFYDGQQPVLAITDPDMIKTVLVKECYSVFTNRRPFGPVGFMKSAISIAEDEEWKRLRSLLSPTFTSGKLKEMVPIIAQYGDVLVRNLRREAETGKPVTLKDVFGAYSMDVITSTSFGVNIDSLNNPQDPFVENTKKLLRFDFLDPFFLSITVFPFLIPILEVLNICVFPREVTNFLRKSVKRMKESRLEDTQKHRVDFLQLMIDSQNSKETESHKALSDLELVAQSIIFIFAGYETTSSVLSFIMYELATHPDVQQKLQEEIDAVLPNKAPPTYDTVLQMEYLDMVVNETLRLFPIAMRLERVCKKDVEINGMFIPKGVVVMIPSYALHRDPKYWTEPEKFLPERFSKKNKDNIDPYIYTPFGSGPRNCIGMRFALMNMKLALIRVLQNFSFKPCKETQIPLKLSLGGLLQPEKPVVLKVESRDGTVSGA
How it was run: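 qHTS, 1536-well. CYP3A4 + proluciferin substrate, cpd 10 min RT → NADPH regen 1 h RT → detection reagent 20 min → luminescence (RLU). Ketoconazole positive control.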
Further: nearly all actives have a fitted effect of over 50% in size.
Potency means the concentration at half of the fitted maximal effect.

Compound	Potency [1]	Potency [2]	Potency [3]
CC1CCCCN1CCCOC(=O)c1ccc(OC2CCCCC2)cc1 (stereo not given)	inactive	2.68 µM (active)	inactive
C=C1C(C)(C)[C@@]2(Cl)C(Cl)[C@]1(Cl)C(Cl)(Cl)C2(Cl)Cl (stereo not given in full)	39.2 µM (active)	27 µM (active)	0.985 µM (active)
CC(C)(C)c1cc(CCC(=O)NCCCCCCNC(=O)CCc2cc(C(C)(C)C)c(O)c(C(C)(C)C)c2)cc(C(C)(C)C)c1O	inactive	inactive	2.83 µM (active)
CCC(C)(C)c1cc(O)c(C(C)(C)CC)cc1O	inactive	inactive	inactive
C=C(C)C(=O)OCCC[Si](Cl)(Cl)Cl	inactive	inactive	12.7 µM (active)
Cc1cc2c(C(C)C)c(O)c(O)c(C=O)c2c(O)c1-c1c(C)cc2c(C(C)C)c(O)c(O)c(C=O)c2c1O	inactive	inactive	inactive
C[C@@]12C(=O)OC(=O)[C@]1(C)C1CCC2O1	inactive	inactive	inactive
CCOC(OCC)C(=O)c1ccccc1	31.7 µM (active)	inactive	inactive
CC1CCCNC1 (stereo not given)	inactive	inactive	inactive
CCCCCCCC(=O)OCC	inactive	inactive	inactive
SCCCCCCCCS	inactive	inactive	inactive
O=C(Nc1ccc(Cl)cc1)Nc1ccc(Cl)c(C(F)(F)F)c1	25.7 µM (active)	inactive	inactive
ClC/C=C\CCl	11.7 µM (active)	inactive	inactive
CCC(C)C(=O)OC (stereo not given)	inactive	inactive	inactive
CO[Si](CCCNCCNCCN)(OC)OC	inactive	inactive	inactive
